Data as given in PubChem BioAssay (NCATS).
Results filed as inconclusive are left out. Calls of active or inactive are those of the source. Unless noted, calls come from the whole dose curve; as a rule, active = well fitted curve in the direction sought with a large enough effect; inconclusive = small, poorly fitted or top-dose-only effect, or another doubt; inactive = no such curve, though single readings can be large; an effect the other way counts as inactive or inconclusive.

Experiments:
[1] = Quantitative High-Throughput drug screen in 47 multiple myeloma cell lines against the NCATS MIPE library collection: PE2_PLB cell viability assay (AID 1919869); note: nearly all actives have a fitted effect of over 35% in size; note: potency is the fitted concentration of half-maximal effect
Outline: (§1)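 ATP-based luminescence (CellTiter-Glo, 5 min RT incubation) quantified surviving cells following two days' treatment with MIPE 4.0 agents at 37 °C, 5% CO2.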

[2] = Quantitative High-Throughput drug screen in 47 multiple myeloma cell lines against the NCATS MIPE library collection: PCM6_Riken cell viability assay (AID 1919870); note: nearly all actives have a fitted effect of over 30% in size; note: potency is the fitted concentration of half-maximal effect
Outline: as §1

[3] = Quantitative High-Throughput drug screen in 47 multiple myeloma cell lines against the NCATS MIPE library collection: RPMI8226_ATCC cell viability assay (AID 1919871); note: nearly all actives have a fitted effect of over 30% in size; note: potency is the fitted concentration of half-maximal effect
Outline: as §1

[4] = Quantitative High-Throughput drug screen in 47 multiple myeloma cell lines against the NCATS MIPE library collection: OPM2_DSMZ cell viability assay (AID 1919872); note: nearly all actives have a fitted effect of over 30% in size; note: potency is the fitted concentration of half-maximal effect
Outline: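 Luminescent ATP measurement with CellTiter-Glo gives viability, scaled between DMSO-only wells (100%) and media-only wells (0%). Cells, 500 per well, faced library compounds for 48 hours at 37C.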

[5] = Quantitative High-Throughput drug screen in 47 multiple myeloma cell lines against the NCATS MIPE library collection: KMS11_JCRBsus cell viability assay (AID 1919873); note: nearly all actives have a fitted effect of over 50% in size; note: potency is the fitted concentration of half-maximal effect
Outline: as §1

[6] = Quantitative High-Throughput drug screen in 47 multiple myeloma cell lines against the NCATS MIPE library collection: KMS28BM_JCRB cell viability assay (AID 1919874); note: nearly all actives have a fitted effect of over 35% in size; note: potency is the fitted concentration of half-maximal effect
Outline: as §1

[7] = qHTS drug screen for cell cycle checkpoint inhibitors in PARPi-resistant BRCA-mutant ovarian cancer cell lines. (AID 1963452; calls by dose curve); conditions: PEO1/OlaR viability, CellTiter-Glo luminescence, 96 h, stronger effect = lower value
Outline: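 PEO1, PEO4 and PEO1/OlaR ovarian cancer cells, 600 per well, exposed 96 h at 37C to a dilution series. Viability read by CellTiter-Glo luminescence, normalized to DMSO and empty wells; activity summarized as Z-AUC.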

[8] = qHTS profiling for inhibitors of Plasmodium falciparum proliferation (AID 504749);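 note: 0% = DMSO vehicle and full inhibition = artemisinin control; nearly all actives have a fitted effect of over 60% in size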; conditions: P. falciparum in erythrocytes, SYBR Green DNA, 72 h, at 28.7 µM (top of the series)
Outline: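 In a 72 h erythrocytic culture (37 C, humidified, 5% CO2) at 2.5% hematocrit and 0.3% starting parasitemia, compounds were tested; SYBR Green I in detergent lysis buffer stained parasite DNA overnight.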

[9] = molecular target: Cytochrome P450 3A4 (Homo sapiens) (UniProt P08684); test: qHTS for inhibitors of CYP3A4 against the NCATS DSHEA and TCM libraries (AID 1919971);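 note: % is set by controls: 0 for no effect and ±100 for the full control effect; inhibition lowers luminescence from luciferin made by CYP3A4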
Outline: (§2)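 Substances were tested against enzyme with a pro-luciferin substrate; minus-enzyme wells served as background. After NADPH-initiated oxidation (30-45 min, RT), light was generated with P450-Glo reagent.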

[10] = molecular target: Cytochrome P450 2D6 (Homo sapiens) (UniProt P10635); test: qHTS for inhibitors of CYP2D6 against the NCATS DSHEA and TCM libraries (AID 1919972); note: % is set by controls: 0 for no effect and ±100 for the full control effect
Outline: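 qHTS, concentration–response format with most substances from 19.5 nM. CYP2D6 + pro-luciferin substrate, 15 min with compound, then 1x NADPH regen, 30–45 min RT dark. Glo detection 30 min, luminescence. Quinidine control.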

[11] = molecular target: Cytochrome P450 2C9 (Homo sapiens) (UniProt P11712); test: qHTS for inhibitors of CYP2C9 against the NCATS DSHEA and TCM libraries (AID 1919973);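 note: luminogenic pro-luciferin CYP2C9 substrate turned into luciferin with NADPH regeneration; % is set by controls: 0 for no effect and ±100 for the full control effect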
Outline: as §2

[12] = molecular target: Cytochrome P450 2C19 (Homo sapiens) (UniProt P33261); test: qHTS for inhibitors of CYP2C19 against the NCATS DSHEA and TCM libraries (AID 1919974);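 note: luminescence from luciferin released by CYP2C19 oxidation of a pro-luciferin substrate; % is set by controls: 0 for no effect and ±100 for the full control effect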
Outline: as §2

[13] = KB-3-1 P-gp reporter qHTS against the NCATS DSHEA and TCM libraries (AID 1919975); note: 0% is about no effect
Outline: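 Cell viability by CellTiter-Glo luminescence following ~72 h compound exposure (concentration-response). Uses parental, non-P-gp-overexpressing KB-3-1 line, 500 cells/well in DMEM/10% FBS, attached ~4 h before dosing.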

[14] = molecular target: Cytochrome P450 1A2 (Homo sapiens) (UniProt P05177); test: qHTS for inhibitors of CYPIA2 against the NCATS DSHEA and TCM libraries (AID 1919976); note: % is set by controls: 0 for no effect and ±100 for the full control effect
Outline: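 Luminescence read-out: pro-luciferin converted to D-luciferin by CYP1A2, detected with P450-Glo reagent after 30 min RT. Enzyme plus substrate got compounds for 15 min RT; NADPH regeneration solution (final 1x) started a 30-45 min reaction, light-protected.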

[15] = qHTS Counterscreen for compound interference against the NCATS DSHEA and TCM libraries (AID 1919978); conditions: firefly luciferase detection reagent interference, luminescence;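 note: compounds preincubated with 1 µM D-luciferin or buffer before detection reagent; % of control where 0% means no effect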
Outline: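 With 1 uM D-luciferin or phosphate buffer only, compounds at final 19.5 nM–39.8 uM were incubated for 15 min at room temperature. Luciferase detection reagent was then added, and luminescence was measured after a further 30 min at room temperature.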

[16] = Dual reporter qHTS for agonist of Pregnane X Receptor (hPXR) against the NCATS DSHEA and TCM libraries: Fluorescence readout (AID 1920058); note: 0% is about no effect
Outline: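 Fluorescence read-out for cell viability: CellTiter-Fluor, 1 h at 37 °C, Ex/Em 405/540 nm. This followed ~24 h treatment of hPXR-Luc HepG2 cells with substances in agonist mode.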

[17] = molecular target: Nuclear receptor subfamily 1 group I member 2 (Homo sapiens) (UniProt O75469); test: Dual reporter qHTS for agonist of Pregnane X Receptor (hPXR) against the NCATS DSHEA and TCM libraries: Luminescence readout (AID 1920059); note: 0% is about no effect
Outline: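 Luminescent PXR reporter read (ONE-Glo) after a CellTiter-Fluor viability read, following 24 h, 37C treatment of HepG2 cells stably carrying hPXR-Luc.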

[18] = molecular target: Nuclear receptor subfamily 1 group I member 2 (Homo sapiens) (UniProt O75469); test: Dual reporter qHTS for antagonist of Pregnane X Receptor (hPXR) against the NCATS DSHEA and TCM libraries: Luminescence Readout (AID 1920060);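 note: HepG2 cells carrying hPXR luciferase reporter stimulated with rifampicin at 2 µM; 0% is about no effect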
Outline: (§3)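 HepG2 hPXR-Luc, 2000 cells/well, charcoal-stripped FBS medium; 5 h attach; RIF 2 uM final; 24 h 37C/5% CO2; CellTiter-Fluor 1 h, fluor 405/540; ONE-Glo 30 min RT, lum.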

[19] = Dual reporter qHTS for antagonist of Pregnane X Receptor (hPXR) against the NCATS DSHEA and TCM libraries: Fluorescence Readout (AID 1920061); note: 0% is about no effect
Outline: as §3

[20] = qHTS for identification of novel therapeutic agents for treatment of microphthalmiaassociated transcription factor (MiT) renal cell carcinoma (RCC) (AID 1963991); conditions: CellTiter-Glo, 48 h, stronger effect = lower value;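 note: curves scaled with 100% = DMSO viability and 0% = empty wells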
Outline: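 UOK109/UOK124/UOK145 (TFE3 fusions, three partners); 500 cells/well; MIPE v4.0, 1912 cpds, 11 conc.; 48 h, 37 C; CellTiter-Glo, 15 min RT; lum. Norm.: DMSO 100%, empty 0%.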

[21] = measured here: PEO1 parental Z-AUC
[22] = TFE3-RCC UOK109 viability, measured here: UOK109 Z-AUC
[23] = TFE3-RCC viability, measured here: UOK124 Z-AUC
[24] = TFE3-RCC viability, measured here: UOK145 Z-AUC

Sequence of Nuclear receptor subfamily 1 group I member 2 (Homo sapiens) (O75469 whole entry, looked up): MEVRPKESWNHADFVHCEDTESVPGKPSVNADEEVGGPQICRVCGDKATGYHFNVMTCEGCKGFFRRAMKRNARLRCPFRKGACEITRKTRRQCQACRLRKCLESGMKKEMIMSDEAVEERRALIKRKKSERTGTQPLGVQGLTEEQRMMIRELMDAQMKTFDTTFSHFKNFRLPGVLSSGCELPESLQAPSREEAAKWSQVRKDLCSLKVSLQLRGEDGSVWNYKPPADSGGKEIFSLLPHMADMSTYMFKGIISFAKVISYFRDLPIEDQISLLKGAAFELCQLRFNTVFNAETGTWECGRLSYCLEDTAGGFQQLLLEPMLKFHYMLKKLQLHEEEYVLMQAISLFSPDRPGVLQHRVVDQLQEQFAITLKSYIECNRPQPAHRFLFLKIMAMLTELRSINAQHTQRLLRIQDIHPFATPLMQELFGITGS
Sequence of Cytochrome P450 1A2 (Homo sapiens) (P05177 whole entry, looked up): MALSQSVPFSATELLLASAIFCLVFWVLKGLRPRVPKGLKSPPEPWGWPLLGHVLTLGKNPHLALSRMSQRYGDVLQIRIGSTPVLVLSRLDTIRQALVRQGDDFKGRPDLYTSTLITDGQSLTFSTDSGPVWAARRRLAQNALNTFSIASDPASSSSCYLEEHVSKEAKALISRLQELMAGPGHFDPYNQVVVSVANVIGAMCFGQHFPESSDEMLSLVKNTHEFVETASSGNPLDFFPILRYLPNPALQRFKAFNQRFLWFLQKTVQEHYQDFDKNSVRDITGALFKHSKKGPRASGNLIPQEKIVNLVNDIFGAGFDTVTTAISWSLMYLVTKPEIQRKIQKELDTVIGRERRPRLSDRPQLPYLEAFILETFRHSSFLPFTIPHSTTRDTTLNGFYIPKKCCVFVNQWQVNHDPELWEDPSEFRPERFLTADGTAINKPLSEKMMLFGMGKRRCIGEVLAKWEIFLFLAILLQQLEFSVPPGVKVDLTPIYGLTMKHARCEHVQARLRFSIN
Sequence of Cytochrome P450 2C19 (Homo sapiens) (P33261 whole entry, looked up): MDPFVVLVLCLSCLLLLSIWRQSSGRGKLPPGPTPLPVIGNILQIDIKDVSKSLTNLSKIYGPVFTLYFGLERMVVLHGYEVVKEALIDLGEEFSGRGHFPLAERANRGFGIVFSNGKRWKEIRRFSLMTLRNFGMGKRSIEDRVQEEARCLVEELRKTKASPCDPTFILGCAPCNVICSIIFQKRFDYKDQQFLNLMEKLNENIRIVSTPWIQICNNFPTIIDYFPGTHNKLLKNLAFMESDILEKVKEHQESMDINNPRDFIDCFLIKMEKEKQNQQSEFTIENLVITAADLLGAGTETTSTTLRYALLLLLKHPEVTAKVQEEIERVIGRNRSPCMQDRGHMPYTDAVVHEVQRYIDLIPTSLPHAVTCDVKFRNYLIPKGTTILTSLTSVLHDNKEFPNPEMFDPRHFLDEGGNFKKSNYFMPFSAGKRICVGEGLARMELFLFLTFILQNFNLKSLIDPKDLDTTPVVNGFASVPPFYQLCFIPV
Sequence of Cytochrome P450 3A4 (Homo sapiens) (P08684 whole entry, looked up): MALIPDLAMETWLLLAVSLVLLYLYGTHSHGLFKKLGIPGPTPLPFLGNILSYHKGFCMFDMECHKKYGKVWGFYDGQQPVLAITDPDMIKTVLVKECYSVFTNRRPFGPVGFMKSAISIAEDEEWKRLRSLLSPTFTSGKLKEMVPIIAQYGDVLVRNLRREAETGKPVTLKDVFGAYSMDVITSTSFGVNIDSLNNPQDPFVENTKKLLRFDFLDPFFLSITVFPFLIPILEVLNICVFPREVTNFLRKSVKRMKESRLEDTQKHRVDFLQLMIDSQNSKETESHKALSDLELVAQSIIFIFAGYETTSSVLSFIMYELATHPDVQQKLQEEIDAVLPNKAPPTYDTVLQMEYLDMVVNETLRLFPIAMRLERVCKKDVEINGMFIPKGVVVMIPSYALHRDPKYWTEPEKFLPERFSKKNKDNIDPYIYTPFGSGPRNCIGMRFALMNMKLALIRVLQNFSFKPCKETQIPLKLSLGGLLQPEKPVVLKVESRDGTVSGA
Sequence of Cytochrome P450 2C9 (Homo sapiens) (P11712 whole entry, looked up): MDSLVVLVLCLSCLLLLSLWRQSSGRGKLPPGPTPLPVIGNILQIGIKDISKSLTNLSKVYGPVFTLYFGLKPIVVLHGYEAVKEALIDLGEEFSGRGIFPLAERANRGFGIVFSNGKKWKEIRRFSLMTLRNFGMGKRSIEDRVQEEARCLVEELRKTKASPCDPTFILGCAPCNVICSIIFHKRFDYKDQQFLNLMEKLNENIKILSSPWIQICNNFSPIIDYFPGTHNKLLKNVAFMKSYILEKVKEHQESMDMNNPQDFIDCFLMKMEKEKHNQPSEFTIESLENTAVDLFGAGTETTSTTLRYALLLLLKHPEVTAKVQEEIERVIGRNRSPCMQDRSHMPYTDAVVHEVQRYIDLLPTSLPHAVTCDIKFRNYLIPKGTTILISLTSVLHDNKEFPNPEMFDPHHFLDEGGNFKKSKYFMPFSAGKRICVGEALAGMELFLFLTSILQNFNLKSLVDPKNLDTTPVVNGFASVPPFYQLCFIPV
Sequence of Cytochrome P450 2D6 (Homo sapiens) (P10635 whole entry, looked up): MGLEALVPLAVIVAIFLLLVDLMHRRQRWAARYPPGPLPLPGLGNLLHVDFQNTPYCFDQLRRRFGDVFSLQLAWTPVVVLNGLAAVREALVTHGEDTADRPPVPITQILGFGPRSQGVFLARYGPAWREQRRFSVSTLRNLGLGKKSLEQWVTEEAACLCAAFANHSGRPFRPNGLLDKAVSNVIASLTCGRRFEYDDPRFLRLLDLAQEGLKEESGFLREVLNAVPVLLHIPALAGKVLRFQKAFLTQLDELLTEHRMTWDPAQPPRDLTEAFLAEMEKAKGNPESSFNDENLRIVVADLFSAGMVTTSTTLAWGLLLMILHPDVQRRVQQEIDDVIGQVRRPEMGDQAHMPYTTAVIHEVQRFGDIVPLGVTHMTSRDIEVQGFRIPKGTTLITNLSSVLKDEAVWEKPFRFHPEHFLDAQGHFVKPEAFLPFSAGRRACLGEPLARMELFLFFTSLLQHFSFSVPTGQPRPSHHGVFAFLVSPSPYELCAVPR

In the case of Cc1[nH]c(=O)c(C#N)cc1-c1ccncc1, the Potency [1] is reported as 11.8 µM (active), the Potency [2] is reported as 7.43 µM (active) and the Potency [3] is reported as “inactive”. For the same compound, the Potency [4] was “inactive”, the Potency [5] was “inactive” and the Potency [6] was 11.8 µM (active). For the same compound, the Z-AUC [7] was -0.809 (inactive), the Z-AUC [7, 21] was -0.611 and the Z-AUC ([7]; measured here: PEO4 Z-AUC) was -0.635. The activity, negative = inhibition ([8]; parasite line A) was -21.8% (inactive) and the activity, negative = inhibition ([8]; parasite line B) was -1.27% (inactive).

For c1ccc(-c2nn3c(c2-c2ccnc4cc(OCCN5CCOCC5)ccc24)CCC3)nc1, the Potency [1] was 10.5 µM (active), the Potency [2] was 1.48 µM (active) and the Potency [3] was 20.9 µM (active). The Potency [6] was “inactive”, the Z-AUC [7] was 0.744 (inactive) and the Z-AUC [7, 21] was 0.379. The Z-AUC ([7]; measured here: PEO4 Z-AUC) was 0.692.

In the case of NC(=O)c1cnccn1, the Potency [1] is reported as “inactive”, the Potency [2] is reported as “inactive” and the Potency [3] is reported as “inactive”. For the same compound, the Potency [4] was “inactive”, the Potency [5] was “inactive” and the Potency [6] was “inactive”. For the same compound, the outcome [9] was “inactive”, the outcome [10] was “inactive” and the outcome [11] was “inactive”. For the same compound, the outcome [12] was “inactive”, the outcome [13] was “inactive” and the outcome [14] was “inactive”. The max response [15] was 0.688% (inactive), the outcome [16] was “inactive” and the outcome [17] was “inactive”. The outcome [18] was “inactive”, the outcome [19] was “inactive” and the Z-AUC [7] was 0.616 (inactive). For the same compound, the Z-AUC [7, 21] was 0.733, the Z-AUC ([7]; measured here: PEO4 Z-AUC) was 0.41 and the z-score [20, 22] was 0.906. For the same compound, the z-score [20, 23] was 0.826, the z-score [20, 24] was 0.673 and the activity, negative = inhibition ([8]; parasite line A) was 13.8% (inactive). The activity, negative = inhibition ([8]; parasite line B) was 12.8% (inactive).

For CC(C[N+](C)(C)C)OC(N)=O (stereo not given), the Potency [1] was “inactive”, the Potency [2] was “inactive” and the Potency [3] was “inactive”. For the same compound, the Potency [6] was “inactive”, the Z-AUC [7] was 1.18 (inactive) and the Z-AUC [7, 21] was 1.37. The Z-AUC ([7]; measured here: PEO4 Z-AUC) was 1.64, the z-score [20, 22] was 0.592 and the z-score [20, 23] was 0.666. For the same compound, the z-score [20, 24] was 0.688, the activity, negative = inhibition ([8]; parasite line A) was 8.36% (inactive) and the activity, negative = inhibition ([8]; parasite line B) was 9.26% (inactive).

With C[C@@H]1CN(Cc2ccc(F)cc2)[C@@H](C)CN1C(=O)c1cc2c(C(=O)C(=O)N(C)C)cn(C)c2cc1Cl the Potency [1] was 16.6 µM (active), the Potency [2] was 18.7 µM (active) and the Potency [4] was “inactive”.

For Clc1cccc(Cl)c1NC1=NCCN1, the Potency [1] was “inactive”, the Potency [2] was “inactive” and the Potency [4] was “inactive”. For the same compound, the Potency [6] was “inactive”, the activity, negative = inhibition ([8]; parasite line A) was -1.81% (inactive) and the activity, negative = inhibition ([8]; parasite line B) was 0.0653% (inactive).

In the case of Cc1ccc(NC(=O)c2cccc(C(C)(C)C#N)c2)cc1Nc1ccc2ncn(C)c(=O)c2c1, the Potency [1] is reported as 5.9 µM (active), the Potency [2] is reported as “inactive” and the Potency [4] is reported as 16.6 µM (active). The Potency [5] was 11.8 µM (active), the Z-AUC [7] was 0.851 (inactive) and the Z-AUC [7, 21] was 0.186. It also gave a Z-AUC ([7]; measured here: PEO4 Z-AUC) of 0.24.

For O=C(O)[C@@H](c1ccc(OCc2ccc3ccccc3n2)cc1)C1CCCC1, the Potency [1] was “inactive”, the Potency [2] was “inactive” and the Potency [4] was “inactive”. For the same compound, the Z-AUC [7] was 1.02 (inactive), the Z-AUC [7, 21] was 0.403 and the Z-AUC ([7]; measured here: PEO4 Z-AUC) was 0.552. For the same compound, the z-score [20, 22] was 0.431, the z-score [20, 23] was 0.636 and the z-score [20, 24] was 0.202.
